Only some compounds are listed: those with a hit (about 17% of all), similar ones and a draw of the others.
ClpP mod – qHTS Assay for Activators of ClpP | ATP-dependent Clp protease proteolytic subunit (Bacillus subtilis (strain 168)), P80244 | purified B. subtilis ClpP, FRET peptide cleavage, 20 min | Potency, µM (highest dose often 57.5 µM) | 1.9% of 340,000 active; active means well fitted falling curve with a large enough effect; inconclusive means small, poorly fitted or top-dose-only effect; inactive means no such curve, though single readings can be large or run the other way; further: the source files actives as falling curves though it sought activators and does not explain the sign; nearly all actives have a fitted effect of over 65% in size
Target sequence (P80244 whole entry, looked up): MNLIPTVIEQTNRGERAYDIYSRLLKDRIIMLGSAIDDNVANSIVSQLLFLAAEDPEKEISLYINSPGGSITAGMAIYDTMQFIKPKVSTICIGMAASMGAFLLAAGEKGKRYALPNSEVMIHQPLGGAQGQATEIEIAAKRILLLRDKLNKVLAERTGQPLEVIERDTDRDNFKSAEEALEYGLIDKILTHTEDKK
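ClpP 10 microg/mL final, pH 8 Tris/KCl buffer with BSA, glycerol, Tween-20; compound pinned in; FRET-FV substrate; RT 20 min; Ex320/Em430; ΔFRET vs ADEP 5.8 microM, DMSO, no enzyme.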
TDP1 cell CPT – growth inhibition of DT40 Tdp1-/-;hTDP1 cells with camptothecin (screen for TDP1 inhibitors); chicken DT40 Tdp1-/-;hTDP1 cells + 20 nM CPT, ATP luminescence, 48 h; Potency, µM (titrated, usually from 46.2 µM), hits mostly inhibitors; 12% of 420,000 active; AID 686979; further: nearly all actives have a fitted effect of over 55% in size
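Cell growth measured by CellTiter-Glo luminescence after a minimum 48 h, 37 C compound exposure with 20 nM CPT in Tdp1-knockout DT40 cells stably expressing hTDP1, seeded 400/well; qHTS titration format.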
TDP1 inh – blocks human tyrosyl-DNA phosphodiesterase 1. Q9NUW8. recombinant TDP1, AlphaScreen DNA substrate cleavage. Potency, µM (doses to about 130 µM), hits mostly inhibitors. 0.28% of 350,000 active. AID 485290; further: nearly all actives have a fitted effect of over 40% in size
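Tdp1 1 nM final; 15 min RT w/ cpd; substrate 15 nM, 5 min; beads 10 ug/ml, 10 min; AlphaScreen read. Neg ctrl: no enzyme.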
DT40 TDP1 no CPT – qHTS for Inhibitors of human tyrosyl-DNA phosphodiesterase 1 (TDP1): qHTS in cells in absence of CPT; AID 686978, 2013; DT40 Tdp1-/- hTDP1 cells, no CPT, ATP luminescence, 48 h; Potency, µM (doses to about 46.2 µM), actives largely listed as inhibitors; 15% of 420,000 active; further: nearly all actives have a fitted effect of over 55% in size
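A cellular qHTS used chicken DT40 cells lacking endogenous Tdp1 but carrying stably transfected human TDP1. Compounds were applied without camptothecin, and cell growth kinetics were judged by ATP-dependent luminescence after ≥48 hr.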
Each line names hits and unclear results; the compound was inactive in the other large screens. Unless noted, the call rests on the fitted dose curve; in most records, active means well fitted curve in the direction sought with a large enough effect; inconclusive means small, poorly fitted or top-dose-only effect, or another doubt; inactive means no such curve, though single readings can be large; an effect the other way counts as inactive or inconclusive.

COc1ccc(-c2cc(-c3ccccc3)nc(SC(C)C(=O)O)c2C#N)cc1 (centres undefined)	TDP1 cell CPT inconclusive, DT40 TDP1 no CPT 25.9µM
O=C(NNC(=S)NC(=O)c1ccco1)c1ccc(NC(=O)c2ccccc2)cc1	TDP1 cell CPT 16µM, DT40 TDP1 no CPT 21µM (no result: ClpP mod)
Cc1ccccc1NC(=O)CN(c1ccc(Cl)cc1Cl)S(=O)(=O)c1ccccc1	TDP1 cell CPT 18µM, DT40 TDP1 no CPT inconclusive
CCOc1ccc(C2=Nc3ccc(Br)cc3C(c3ccc(N4CCOCC4)cc3)=NN2)cc1	TDP1 cell CPT inconclusive, DT40 TDP1 no CPT 15µM
COc1ccc(C(C(=O)NC2CCCCC2)N(C(=O)c2ccccn2)c2cccnc2)cc1 (centres undefined)	none (no result: ClpP mod)
CCOC(=O)C(C)Sc1nnc(-c2c[nH]c3ccccc23)n1C (centres undefined)	TDP1 cell CPT inconclusive, DT40 TDP1 no CPT inconclusive
CCOc1cc(S(=O)(=O)NCCc2cccc(C)c2)c(OCC)cc1-n1cnnn1	ClpP mod 32µM, TDP1 cell CPT inconclusive
Cc1cc(C)n(-c2ccc(Cl)c(C(=O)Nc3ccc(-c4nnc5n4CCCCC5)cc3)n2)n1	TDP1 cell CPT 2.1µM, DT40 TDP1 no CPT 1.8µM
COc1ccc(/C=C2\N=C(C)N(c3ccc4ccccc4c3)C2=O)cc1OC	TDP1 cell CPT inconclusive, DT40 TDP1 no CPT 5.8µM
CCOc1ccc(N2CC(O)=C(c3nc4ccccc4c(=O)[nH]3)C2=N)cc1	TDP1 inh inconclusive (no result: ClpP mod)
Cc1noc(C)c1COc1ccccc1C(=O)N1CCN(S(=O)(=O)c2cccc(Cl)c2)CC1	none
Cc1ccc(C2=CC(c3ccccc3)n3ncnc3N2)cc1 (centres undefined)	TDP1 cell CPT inconclusive, DT40 TDP1 no CPT inconclusive (no result: TDP1 inh)
Cc1ccc(NC(=O)C2=C(c3ccccc3)S(=O)(=O)CCS2(=O)=O)cc1	TDP1 cell CPT 0.46µM, DT40 TDP1 no CPT 0.58µM (no result: ClpP mod)
CN(c1ccc(OCC(=O)NCCc2ccccc2)cc1)S(=O)(=O)c1ccc(Cl)cc1	TDP1 cell CPT inconclusive, DT40 TDP1 no CPT inconclusive (no result: TDP1 inh)
CC(C)c1nc(CNC(=O)C2CCC(=O)N(CCc3ccc(Cl)cc3)C2)no1 (centres undefined)	none
CCOC(=O)c1oc2ccc(S(=O)(=O)n3nc(-c4ccc(C)cc4)cc3N)cc2c1C	TDP1 cell CPT 12µM, DT40 TDP1 no CPT 16µM
CCc1ccc(C(=O)N2CCC(c3nc(-c4ccc(S(=O)(=O)N5CCCC5)cc4)no3)CC2)cc1	TDP1 cell CPT inconclusive, DT40 TDP1 no CPT 20.6µM
CC(=O)c1cc(-c2ccccc2)n(CC(=O)N2CCN(C3CCCC3)CC2)c1C	ClpP mod 32µM, TDP1 cell CPT inconclusive, DT40 TDP1 no CPT 23µM
COc1ccccc1C(=O)Nc1ccc(-c2cc(C(F)(F)F)nn2-c2ccccc2)cc1	ClpP mod 22µM, TDP1 cell CPT 4.1µM, DT40 TDP1 no CPT 5.2µM
Cc1noc(C)c1C(=O)OCC(=O)c1cc(C)n(Cc2ccccc2Cl)c1C	TDP1 cell CPT 21µM, DT40 TDP1 no CPT 15µM
O=C1CN(C(=O)COc2ccc(Br)cc2)c2ccccc2N1	none (no result: ClpP mod)
Cc1nc(N2CCN(Cc3ccc4c(c3)OCO4)CC2)c2oc3ccccc3c2n1	TDP1 cell CPT 7.31µM, DT40 TDP1 no CPT 9.2µM (no result: ClpP mod, TDP1 inh)
CCOC(=O)c1ccc(N2C(=O)c3n[nH]c(C)c3C2c2ccc(OC)cc2OC)cc1 (centres undefined)	TDP1 cell CPT inconclusive, DT40 TDP1 no CPT 23µM
O=C(c1ccc(S(=O)(=O)NCC2CCCO2)cc1)N1CCN(c2ccccc2F)CC1 (centres undefined)	none
Fc1cccc(NC(=S)N2CCCC2)c1	none (no result: ClpP mod)
Cn1cc(C(=O)O)c(=O)c2cc(S(=O)(=O)N3CCOCC3)ccc21	TDP1 cell CPT 16µM, DT40 TDP1 no CPT 23µM
CCOC(=O)c1ccc(NC(=O)c2nc[nH]c2C(=O)NCCCCCNC(=O)OC(C)(C)C)cc1	TDP1 cell CPT inconclusive, DT40 TDP1 no CPT 18µM
O=C1CC(c2ccccc2)Cc2[nH]c(=O)c(-c3nc(-c4ccc(F)cc4)cs3)cc21 (centres undefined)	TDP1 cell CPT 5.2µM, DT40 TDP1 no CPT 3.3µM
NC(=O)c1ncn([C@@H]2O[C@H](CNCc3cccc(OC4CCCC4)c3)[C@@H](O)[C@H]2O)n1	none (no result: TDP1 inh)
COc1ccc([N+](=O)[O-])cc1NC(=O)Nc1cccc(Cl)c1	TDP1 cell CPT 11.6µM, DT40 TDP1 no CPT 9.2µM
CCOc1ccc(S(=O)(=O)N2CCC(C(=O)OC(C)C(=O)NC3CCCCC3C)CC2)cc1 (centres undefined)	DT40 TDP1 no CPT inconclusive
COc1cc(-c2nc(-c3ccc(NC(=O)c4ccc5c(c4)OCO5)cc3)no2)cc(OC)c1OC	ClpP mod 20µM, TDP1 cell CPT inconclusive, DT40 TDP1 no CPT inconclusive
COc1ccc(C(C(=O)NC(C)(C)C)N(Cc2cccs2)C(=O)CCC(=O)Nc2cc(C)on2)cc1 (centres undefined)	TDP1 cell CPT inconclusive, DT40 TDP1 no CPT inconclusive
CCCCc1nc(NCCNC(=O)c2ccccc2)c(C#N)c2c1CSC(C)(C)C2	ClpP mod 28.2µM, TDP1 cell CPT 23.1µM, DT40 TDP1 no CPT 13µM
O=C(CN1CCSCC1)N/N=C/c1cccc(Cl)c1	none
Cc1onc(-c2ccccc2)c1C(=O)NNC(=S)NC(=O)c1ccc(Br)cc1	TDP1 cell CPT inconclusive, DT40 TDP1 no CPT inconclusive
COc1ccc(COC(=O)N/N=C(\C)CC(=O)Nc2ccc(Cl)cn2)cc1	none (no result: ClpP mod, TDP1 inh)
Cc1nnc(N/N=C/c2ccc(-c3ccc(Br)cc3)o2)n1N	TDP1 cell CPT inconclusive, DT40 TDP1 no CPT inconclusive (no result: ClpP mod)
Cc1ccc(CNC(=O)c2oc3ccc(S(=O)(=O)N4CCOCC4)cc3c2C)cc1	DT40 TDP1 no CPT inconclusive
O=C(Nc1ccc(F)c(Cl)c1)C1CCCN(S(=O)(=O)c2cccc3nsnc23)C1 (centres undefined)	TDP1 cell CPT 16.4µM, DT40 TDP1 no CPT 23.1µM
CCC(C)(C)n1nnnc1C(c1cccc(C#N)c1)N1CCN(c2cccc(C)c2C)CC1 (centres undefined)	TDP1 cell CPT inconclusive, DT40 TDP1 no CPT 16µM
COc1ccc(-n2c(=O)c(CCC(=O)N3CCC(C)CC3)nc3ccccc32)cc1	TDP1 cell CPT 18µM, DT40 TDP1 no CPT inconclusive
O=C1CCC(C(=O)N(CCO)Cc2ccccc2)CN1CCCN1CCOCC1 (centres undefined)	none
COc1ccc(-n2nc(C(=O)Nc3cccc(C)n3)c3c4ccccc4n(C)c3c2=O)cc1	none
CCOc1ccc(CCNC(=O)c2oc(=O)c3ccccc3c2-c2ccc(C)cc2)cc1OCC	TDP1 cell CPT inconclusive, DT40 TDP1 no CPT inconclusive
O=C(CN1C(=O)/C(=C\c2ccccc2Cl)Sc2ccccc21)NCCCN1CCOCC1	TDP1 cell CPT inconclusive, DT40 TDP1 no CPT inconclusive
CCOC(=O)Nc1ccc2c(c1)N(C(=O)CCN1CCOCC1)c1ccccc1S2=O (centres undefined)	TDP1 cell CPT 3.7µM, DT40 TDP1 no CPT 5.8µM
